Test results from the supplement of paper PMC11172423.

Tested on: Madurella mycetomatis MM55
Test: growth relative to untreated control; higher = less inhibition, active = 20 or less
Conditions: 25 µM
Method: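 Hyphal fragments of M. mycetomatis MM55 or F. senegalensis CBS197.79 in RPMI 1640/MOPS were exposed to each MMV COVID Box or Global Health Priority Box compound at 100 or 25 µM for 7 days at 37 °C. Viability was read with MTS (490 nm, M. mycetomatis) or resazurin (600 nm, F. senegalensis), background-corrected with a medium-only control and expressed as % growth relative to the untreated growth control. Inhibition of more than 80% was taken as growth inhibition.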

Row | SMILES | growth
1 | CCOc1ccc(-c2nc(NC(=O)Cc3cccc(OC)c3)sc2C)cc1 | 99.6% (inactive)
2 | O=C(c1ccc(Nc2nccc(-c3ccc(Cl)cc3)n2)cc1)N1CC[C@@H](CO)C1 | 113% (inactive)
3 | FC(F)(F)c1cc(Cl)cc(Nc2nc3cnc(NC4CCOCC4)nc3n2C2CCNCC2)c1 | 111% (inactive)
4 | CC(C)Oc1cccc(-c2ccc3nc(Nc4ncccc4N(C)C)cn3c2)n1 | 124% (inactive)
5 | N#Cc1ccc(C/C(=N/NC(=O)Nc2ccc(OC(F)(F)F)cc2)c2cccc(C(F)(F)F)c2)cc1 | 98.2% (inactive)
6 | O=C(c1ccc(Nc2nccc(-c3ccc(Cl)cc3)n2)cc1)N1CCS(=O)(=O)CC1 | 76.8% (inactive)
7 | C[C@H](NC(=O)c1cc2cccc(F)c2[nH]1)c1ccccc1 | 26.9% (inactive)
8 | CC(C)(C)[S@@](=O)N1Cc2cc(C(=O)NCCc3ccncc3)nc(-c3cccc(-c4ccccc4)c3)c2[C@H]1CCO | 67.6% (inactive)
9 | NC1(c2ccc(-c3nc4ccn5c(O)nnc5c4cc3-c3ccccc3)cc2)CCC1 | 79.3% (inactive)
10 | COc1cc(N2CCN(C)CC2)ccc1Nc1nccc(-c2cn(C)c3cnccc23)n1 | 36.2% (inactive)
11 | Cn1c(O)nnc1Cn1ccc(C(F)(F)F)c(Oc2cc(Cl)cc(C#N)c2)c1=O | 92.7% (inactive)
12 | CCCNc1nc(NC2CCCCC2)c2ccsc2n1 | 14.7% (active)
13 | CN1CCN(c2ccc(C(=O)NCc3cnc(C#N)nc3NCC(C)(C)C)cc2)CC1 | 72.9% (inactive)
14 | Cc1cccnc1Nc1cn2cc(-c3cccc(OCC(F)(F)F)n3)ccc2n1 | 119% (inactive)
15 | CCOc1ccccc1NC(=O)Cn1c(=O)n(Cc2ccccc2)c(=O)c2c(C)c(C(=O)N(C)C)sc21 | 104% (inactive)
16 | C[C@H](Cn1cnc2c(N)ncnc21)OCP(=O)(O)O | 89.4% (inactive)
17 | Cc1cccc(Nc2nccc(-c3cccc(C#N)c3)n2)c1 | 84.1% (inactive)
18 | CN1CCC(Oc2nc(Nc3ccccc3)nc3[nH]cc(-c4cnn(C)c4)c23)CC1 | 78.3% (inactive)
19 | CC(=O)c1nn(-c2c(Cl)cc(C(F)(F)F)cc2Cl)c(N)c1S(C)=O (stereo not given) | 119% (inactive)
20 | CC(C)(C)c1nc(-c2cccc(NS(=O)(=O)c3c(F)cccc3F)c2F)c(-c2ccnc(N)n2)s1 | 103% (inactive)

Same assay, conditions: 100 µM

Row | SMILES | growth
21 | CCOc1ccc(-c2nc(NC(=O)Cc3cccc(OC)c3)sc2C)cc1 | 83.1% (inactive)
22 | O=C(c1ccc(Nc2nccc(-c3ccc(Cl)cc3)n2)cc1)N1CC[C@@H](CO)C1 | 117% (inactive)
23 | FC(F)(F)c1cc(Cl)cc(Nc2nc3cnc(NC4CCOCC4)nc3n2C2CCNCC2)c1 | 5.14% (active)
24 | CC(C)Oc1cccc(-c2ccc3nc(Nc4ncccc4N(C)C)cn3c2)n1 | 84.6% (inactive)
25 | N#Cc1ccc(C/C(=N/NC(=O)Nc2ccc(OC(F)(F)F)cc2)c2cccc(C(F)(F)F)c2)cc1 | 91.3% (inactive)
26 | O=C(c1ccc(Nc2nccc(-c3ccc(Cl)cc3)n2)cc1)N1CCS(=O)(=O)CC1 | 81.3% (inactive)
27 | C[C@H](NC(=O)c1cc2cccc(F)c2[nH]1)c1ccccc1 | 6.74% (active)
28 | CC(C)(C)[S@@](=O)N1Cc2cc(C(=O)NCCc3ccncc3)nc(-c3cccc(-c4ccccc4)c3)c2[C@H]1CCO | 52.9% (inactive)
29 | NC1(c2ccc(-c3nc4ccn5c(O)nnc5c4cc3-c3ccccc3)cc2)CCC1 | 3.13% (active)
30 | COc1cc(N2CCN(C)CC2)ccc1Nc1nccc(-c2cn(C)c3cnccc23)n1 | 4.78% (active)
31 | Cn1c(O)nnc1Cn1ccc(C(F)(F)F)c(Oc2cc(Cl)cc(C#N)c2)c1=O | 90.8% (inactive)
32 | CCCNc1nc(NC2CCCCC2)c2ccsc2n1 | 48.2% (inactive)
33 | CN1CCN(c2ccc(C(=O)NCc3cnc(C#N)nc3NCC(C)(C)C)cc2)CC1 | 3.97% (active)
34 | Cc1cccnc1Nc1cn2cc(-c3cccc(OCC(F)(F)F)n3)ccc2n1 | 8.06% (active)
35 | CCOc1ccccc1NC(=O)Cn1c(=O)n(Cc2ccccc2)c(=O)c2c(C)c(C(=O)N(C)C)sc21 | 109% (inactive)
36 | C[C@H](Cn1cnc2c(N)ncnc21)OCP(=O)(O)O | 81.3% (inactive)
37 | Cc1cccc(Nc2nccc(-c3cccc(C#N)c3)n2)c1 | 49.1% (inactive)
38 | CN1CCC(Oc2nc(Nc3ccccc3)nc3[nH]cc(-c4cnn(C)c4)c23)CC1 | 17.9% (active)
39 | CC(=O)c1nn(-c2c(Cl)cc(C(F)(F)F)cc2Cl)c(N)c1S(C)=O (stereo not given) | 107% (inactive)
40 | CC(C)(C)c1nc(-c2cccc(NS(=O)(=O)c3c(F)cccc3F)c2F)c(-c2ccnc(N)n2)s1 | 82.4% (inactive)
